“And” between values parts separate entries of the source, which are not always exact repeats. Equal values may be shown once. About 2,000 (36%) of roughly 5,500 compounds were called active. Not shown: some 18% with an inconclusive outcome. Rule as the data show it: active = normalized growth mostly below about 0.91 (no sharp cut-off); inconclusive = no clear call, values can overlap the other calls; inactive = mostly above about 0.92. The list shows a part of the results.
Assay: chemical genetic growth profiling, strain panel (AID 1159580);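 also: tested at 20 µM; growth read once vehicle control cultures reached saturation at 30 °C; 1 = growth at the plate median or of vehicle wells; lower values mean less growth of the strain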
Details: growth OD

Measured: normalized growth

CCn1cc(C(=O)O)c(=O)c2cc3c(cc21)OCO3
inactive: S. cerevisiae deletion strains, locus YJR066W, strain TOR1, stronger effect = lower value 0.991 | S. cerevisiae deletion strains, locus YJR075W, strain HOC1, stronger effect = lower value 1.02 and 0.993 | S. cerevisiae deletion strains, locus YKL009W, strain mrt4, stronger effect = lower value 1.01 | S. cerevisiae deletion strains, locus YKL068W, stronger effect = lower value 0.996 | S. cerevisiae deletion strains, locus YKL085W, strain MDH1 (second series), stronger effect = lower value 0.996 | S. cerevisiae deletion strains, locus YKL085W, strain MDH1, stronger effect = lower value 0.996 | S. cerevisiae deletion strains, locus YKL160W, strain elf1, stronger effect = lower value 0.961 | S. cerevisiae deletion strains, locus YKL190W, strain CNB1, stronger effect = lower value 1.01 | S. cerevisiae deletion strains, locus YKR001C, strain vps1, stronger effect = lower value 1.01 | S. cerevisiae deletion strains, locus YKR026C, strain gcn3, stronger effect = lower value 0.987 | S. cerevisiae deletion strains, locus YKR091W, strain srl3, stronger effect = lower value 0.982 | S. cerevisiae deletion strains, locus YLL001W, strain dnm1, stronger effect = lower value 0.96 | S. cerevisiae deletion strains, locus YLL026W, stronger effect = lower value 0.988 | S. cerevisiae deletion strains, locus YLL041C, strain sdh2, stronger effect = lower value 0.98 | S. cerevisiae deletion strains, locus YLR027C, strain aat2, stronger effect = lower value 0.986 | S. cerevisiae deletion strains, locus YLR039C, strain RIC1, stronger effect = lower value 1.03 | S. cerevisiae deletion strains, locus YLR058C, strain SHM2, stronger effect = lower value 1.01 | S. cerevisiae deletion strains, locus YLR102C, strain apc9, stronger effect = lower value 0.994 | S. cerevisiae deletion strains, locus YLR113W, strain HOG1, stronger effect = lower value 1.07 | S. cerevisiae deletion strains, locus YLR221C, strain rsa3, stronger effect = lower value 0.96 | S. cerevisiae deletion strains, locus YLR258W, strain gsy2, stronger effect = lower value 0.983 | S. cerevisiae deletion strains, locus YLR262C, strain YPT6 (second series), stronger effect = lower value 0.909 | S. cerevisiae deletion strains, locus YLR262C, strain YPT6, stronger effect = lower value 1.04 | S. cerevisiae deletion strains, locus YLR268W, strain sec22, stronger effect = lower value 1 | S. cerevisiae deletion strains, locus YLR320W, strain mms22, stronger effect = lower value 0.956 | S. cerevisiae deletion strains, locus YLR330W, strain CHS5, stronger effect = lower value 1.01 | S. cerevisiae deletion strains, locus YLR342W, strain FKS1 (second series), stronger effect = lower value 0.996 | S. cerevisiae deletion strains, locus YLR342W, strain FKS1, stronger effect = lower value 0.977 | S. cerevisiae deletion strains, locus YLR357W, strain rsc2, stronger effect = lower value 0.944 | S. cerevisiae deletion strains, locus YLR370C, strain arc18, stronger effect = lower value 0.964 | S. cerevisiae deletion strains, locus YLR371W, strain rom2, stronger effect = lower value 0.993 | S. cerevisiae deletion strains, locus YLR384C, strain iki3, stronger effect = lower value 0.959 | S. cerevisiae deletion strains, locus YLR418C, strain cdc73, stronger effect = lower value 1.01 | S. cerevisiae deletion strains, locus YML016C, strain PPZ1, stronger effect = lower value 1.01 | S. cerevisiae deletion strains, locus YML032C, strain rad52, stronger effect = lower value 1 | S. cerevisiae deletion strains, locus YML120C, strain ndi1, stronger effect = lower value 0.97 | S. cerevisiae deletion strains, locus YML124C, strain tub3, stronger effect = lower value 0.997 | S. cerevisiae deletion strains, locus YMR058W, strain fet3, stronger effect = lower value 0.982 | S. cerevisiae deletion strains, locus YMR078C, strain ctf18, stronger effect = lower value 1 | S. cerevisiae deletion strains, locus YMR125W, strain sto1, stronger effect = lower value 0.962 | S. cerevisiae deletion strains, locus YMR129W, stronger effect = lower value 0.989 | S. cerevisiae deletion strains, locus YMR205C, strain PFK2, stronger effect = lower value 0.946 | S. cerevisiae deletion strains, locus YMR223W, strain ubp8, stronger effect = lower value 1 | S. cerevisiae deletion strains, locus YMR231W, strain pep5, stronger effect = lower value 0.978 | S. cerevisiae deletion strains, locus YMR263W, strain SAP30, stronger effect = lower value 0.994 | S. cerevisiae deletion strains, locus YMR307W, strain GAS1, stronger effect = lower value 1.04 | S. cerevisiae deletion strains, locus YNL067W, strain RPL9B, stronger effect = lower value 1.02 | S. cerevisiae deletion strains, locus YNL071W, strain lat1, stronger effect = lower value 0.984 | S. cerevisiae deletion strains, locus YNL128W, strain TEP1, stronger effect = lower value 0.983 | S. cerevisiae deletion strains, locus YNL153C, strain GIM3, stronger effect = lower value 0.997 | S. cerevisiae deletion strains, locus YNL175C, strain NOP13, stronger effect = lower value 0.988 | S. cerevisiae deletion strains, locus YNL183C, strain NPR1, stronger effect = lower value 0.973 | S. cerevisiae deletion strains, locus YNL197C, strain WHI3, stronger effect = lower value 0.984 | S. cerevisiae deletion strains, locus YNL209W, strain ssb2, stronger effect = lower value 0.986 | S. cerevisiae deletion strains, locus YNL224C, strain SQS1, stronger effect = lower value 0.972 | S. cerevisiae deletion strains, locus YNL233W, strain BNI4, stronger effect = lower value 1.02 | S. cerevisiae deletion strains, locus YNL248C, strain rpa49, stronger effect = lower value 0.964 | S. cerevisiae deletion strains, locus YNL250W, strain rad50, stronger effect = lower value 1.01 | S. cerevisiae deletion strains, locus YNL271C, strain bni1, stronger effect = lower value 0.993 | S. cerevisiae deletion strains, locus YNL298W, strain CLA4, stronger effect = lower value 0.997 | S. cerevisiae deletion strains, locus YNL307C, strain MCK1, stronger effect = lower value 0.997 | S. cerevisiae deletion strains, locus YNL322C, strain KRE1 (second series), stronger effect = lower value 0.959 | S. cerevisiae deletion strains, locus YNR049C, strain mso1, stronger effect = lower value 0.974 | S. cerevisiae deletion strains, locus YNR052C, strain pop2, stronger effect = lower value 1 | S. cerevisiae deletion strains, locus YOL006C, strain TOP1, stronger effect = lower value 1.04 | S. cerevisiae deletion strains, locus YOL012C, strain htz1 1.19 | S. cerevisiae deletion strains, locus YOL147C, strain pex11, stronger effect = lower value 0.991 | S. cerevisiae deletion strains, locus YOR001W, strain rrp6, stronger effect = lower value 1.01 | S. cerevisiae deletion strains, locus YOR061W, strain CKA2, stronger effect = lower value 1.02 | S. cerevisiae deletion strains, locus YOR069W, strain VPS5, stronger effect = lower value 1.01 | S. cerevisiae deletion strains, locus YOR070C, strain gyp1, stronger effect = lower value 0.975 | S. cerevisiae deletion strains, locus YOR080W, strain dia2, stronger effect = lower value 0.972 | S. cerevisiae deletion strains, locus YOR083W, strain WHI5 (second series), stronger effect = lower value 0.981 | S. cerevisiae deletion strains, locus YOR083W, strain WHI5, stronger effect = lower value 0.969 | S. cerevisiae deletion strains, locus YOR106W, strain vam3, stronger effect = lower value 0.935 | S. cerevisiae deletion strains, locus YOR136W, strain idh2, stronger effect = lower value 0.997 | S. cerevisiae deletion strains, locus YOR144C, strain elg1, stronger effect = lower value 0.991 | S. cerevisiae deletion strains, locus YOR184W, strain ser1, stronger effect = lower value 0.998 | S. cerevisiae deletion strains, locus YOR231W, strain MKK1, stronger effect = lower value 1.1 | S. cerevisiae deletion strains, locus YOR265W, strain rbl2, stronger effect = lower value 0.973 | S. cerevisiae deletion strains, locus YOR270C, strain vph1, stronger effect = lower value 0.957 | S. cerevisiae deletion strains, locus YOR290C, strain snf2, stronger effect = lower value 0.976 | S. cerevisiae deletion strains, locus YOR316C, strain cot1, stronger effect = lower value 0.997 | S. cerevisiae deletion strains, locus YPL051W, strain arl3, stronger effect = lower value 0.995 | S. cerevisiae deletion strains, locus YPL055C, strain LGE1, stronger effect = lower value 0.985 | S. cerevisiae deletion strains, locus YPL078C, strain atp4, stronger effect = lower value 0.971 | S. cerevisiae deletion strains, locus YPL106C, strain sse1, stronger effect = lower value 0.936 | S. cerevisiae deletion strains, locus YPL240C, strain hsp82, stronger effect = lower value 0.992 | S. cerevisiae deletion strains, locus YPL256C, strain CLN2, stronger effect = lower value 1.09 | S. cerevisiae deletion strains, locus YPR119W, strain clb2, stronger effect = lower value 0.988 | S. cerevisiae deletion strains, locus YPR141C, strain kar3, stronger effect = lower value 0.988 | S. cerevisiae deletion strains, locus YPR163C, strain tif3, stronger effect = lower value 0.987 | S. cerevisiae deletion strains, locus YPR167C, strain met16, stronger effect = lower value 0.985 | S. cerevisiae deletion strains, strain wtn01, stronger effect = lower value 1 | S. cerevisiae strains, strain wild type, stronger effect = lower value 1.02

Source: PubChem BioAssay AID1159580 (chemical genetic matrix, 2015)
